Holding throughout (test): NCI-60 one-dose screen, 48 h (100 = growth as untreated, 0 = no growth, -100 = all killed)
Common to all, as to settings: 10 µM unless noted

Test [1] concerns NCI-H23 lung.
In test [2] the test system is NCI-H226 lung.
Test [3] has as its system NCI-H322M lung.
Test [4] deals with HOP-62 NSCLC.
In test [5] the test system is NCI-H460 lung.
Test [6] relates to HOP-92 NSCLC.
In test [7] the test system is NCI-H522 lung.
Test [8] relates to A549/ATCC NSCLC.
Test [9] deals with 786-0 renal.
Test [10] relates to COLO 205 colon.
For test [11], the system named is DU-145 prostate.
For test [12], the system named is K-562 leukemia.
In test [13] the test system is MALME-3M melanoma.
For test [14], the system named is MDA-MB-231 breast.
For test [15], the system named is RXF 393 renal.
The subject of test [16] is SF-268 CNS.
For test [17], the system named is SF-295 CNS.
Test [18] has as its system SF-539 CNS.
Test [19] deals with UACC-257 melanoma.
Test [20] has as its system M14 melanoma.

Molecules are shown by their SMILES. Several values for one entry are separate records, joined by “and”; a condition that tells them apart may be missing. Equal entries are not always repeated. This is part of a sample that, as a whole, favours compounds with a hit. Of some 83,000 tested, about 20% had one in any assay.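 Compound tested at a single concentration for 48 hours in 96-well plates; a percent growth value below 10 was scored as active.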 Activity calls are given as the source filed them.

With `COc1cc2c(cc1OC)[C@@H]1C(=O)c3ccc4c(c3O[C@@H]1CO2)C[C@H](C(C)C)O4`, the growth is 34.2% (inactive) in test [1]; 62.8% (inactive) in test [2]; 82.1% (inactive) in test [3]; 63.6% (inactive) in test [4]; 51.5% (inactive) in test [5]; 57.3% (inactive) in test [6]. Besides, the growth in test [7] was 30.5% (inactive); in [8] it was 65.5% (inactive); in test [9] it was 60.2% (inactive); in [10] it was 82.4% (inactive); in test [11], 85.5% (inactive); in test [12] it was 19.9% (inactive). Further, the growth in test [13] was 56.5% (inactive); in [14], 78.3% (inactive); in test [15], 102% (inactive); in [16] it was 79.7% (inactive); in [17], 18.6% (inactive); in test [18], 70.7% (inactive). Further, the growth in test [19] is 58% (inactive); in test [20] it was 75.4% (inactive).
Take `O=C(NC1=NCC[Se]1)c1ccccc1O`: the growth in [1] is 65.6% (inactive); in test [2] it was 62.9% (inactive); in test [3], 49.4% (inactive); in test [4] it was 39% (inactive); in test [5], 16.2% (inactive); in [6], 63.5% (inactive). Moreover, the growth is 60.9% (inactive) in test [7]; 56.8% (inactive) in [8]; 94.7% (inactive) in test [9]; 124% (inactive) in test [10]; 61.1% (inactive) in [11]; 50.7% (inactive) in [12]. The growth is -22.9% (active) in test [13]; 69.3% (inactive) in [14]; 44% (inactive) in [15]; 43.3% (inactive) in [16]; 95.4% (inactive) in test [17]; 52.9% (inactive) in test [18]. Moreover, the growth in test [19] is 55.3% (inactive); in test [20], 42% (inactive).
In the case of `O=Cc1cn(Cc2ccccc2)c2ccccc12`, the growth was 80.1% (inactive) in [1]; 28.2% (inactive) in test [2]; 86% (inactive) in test [3]; 65.8% (inactive) in test [4]; 20.9% (inactive) in test [5]; 74.4% (inactive) in test [6]. Also, the growth in [7] was 121% (inactive); in [8], 76.6% (inactive); in test [9], 87.6% (inactive); in test [10], 15.4% (inactive); in test [11] it was 108% (inactive); in test [12], 53.3% (inactive). In addition, the growth was 127% (inactive) in test [13]; 92.7% (inactive) in [14]; 67.6% (inactive) in test [15]; 104% (inactive) in test [16]; 99.5% (inactive) in test [17]; 95.1% (inactive) in [18]. For the same compound, the growth in test [19] is 37.8% (inactive); in test [20] it was 117% (inactive).
As for `CC(=O)Nc1nc2c(s1)C1=CC[C@H]3[C@@H]4CC[C@H](OC(C)=O)[C@@]4(C)CC[C@@H]3[C@@]1(C)CC2`, the growth in test [1] is 69.7% (inactive); in test [2], 91.7% (inactive); in [3], 75.2% (inactive); in test [4], 55.6% (inactive); in test [5], 64.1% (inactive); in test [6] it was 87.2% (inactive). Also, the growth in test [7] was 39.3% (inactive); in [8] it was 54% (inactive); in test [9] it was 32% (inactive); in test [10], 67.3% (inactive); in test [11] it was 72.1% (inactive); in test [12], 35.1% (inactive). For the same compound, the growth is 66.5% (inactive) in test [13]; 80.3% (inactive) in test [14]; 7.7% (active) in test [15]; 58.4% (inactive) in [16]; 29.4% (inactive) in test [17]; 14% (inactive) in test [18]. Besides, the growth in [19] was 79.2% (inactive); in [20], 39.7% (inactive).
Take `C[C@]12C[C@H](c3ccoc3)OC(=O)[C@H]1CC[C@@]1(C)[C@@H]2[C@H]2C=C[C@]1(O)C(=O)O2`: the growth in test [1] was 102% (inactive); in test [2], 101% (inactive); in test [3] it was 79.1% (inactive); in [4], 104% (inactive); in test [5], 108% (inactive); in test [6], 81.3% (inactive). Also, the growth in [7] was 68.1% (inactive); in test [8], 84.5% (inactive); in [9], 91.9% (inactive); in test [10], 104% (inactive); in test [11], 109% (inactive); in [12] it was 76.9% (inactive). Further, the growth in test [13] is 101% (inactive); in test [14] it was 102% (inactive); in [15] it was 102% (inactive); in test [16], 98.3% (inactive); in test [17], 91.1% (inactive); in test [18], 92.4% (inactive). Moreover, the growth in [19] was 86.2% (inactive); in test [20], 87.6% (inactive).
Consider `CN(C)C(=S)SSC(=S)N(C)C`, for which the growth was 98.9% (inactive) and 138% (inactive) in test [1]; 99.3% (inactive) and 110% (inactive) in [2]; 75.3% (inactive) and 94.9% (inactive) in [3]; 111% (inactive) and 112% (inactive) in test [4]; -20.9% (active) and 92.9% (inactive) in test [5]; 102% (inactive) in test [6]. In addition, the growth is 25.3% (inactive) and 24.4% (inactive) in test [7]; 80% (inactive) and 71.6% (inactive) in test [8]; 107% (inactive) and 101% (inactive) in [9]; 63.1% (inactive) and 70.6% (inactive) in [10]; 105% (inactive) and 125% (inactive) in [11]; 105% (inactive) in [12]. The growth is 65.5% (inactive) and 90.9% (inactive) in [13]; 112% (inactive) and 98.5% (inactive) in test [14]; 104% (inactive) and 128% (inactive) in [15]; 102% (inactive) and 113% (inactive) in test [16]; 75% (inactive) and 96.9% (inactive) in test [17]; 100% (inactive) and 112% (inactive) in test [18]. In addition, the growth was 77.7% (inactive) and 103% (inactive) in [19]; 93% (inactive) and 100% (inactive) in test [20].

Source of the values: PubChem BioAssay (NCI).
